CSC inhib = blocks cancer stem cells | cancer stem cell-like cells viability, luminescence | inhibition, % at 7.5 µM | 300,000 tested, 1.1% active | AID 2717; in the data active = inhibition above about 75%; inconclusive = no clear call, values can overlap the other calls; tested in HMLE shEcad cells
PP5 inh = inhibitors of human protein phosphatase 5 (PP5). P53041. purified PP5c, OMFP substrate fluorescence. inhibition, % at 6.7 µM. 320,000 tested, 0.18% active;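 active = inhibition above the campaign's mean inhibition across all tested compounds plus 3 SD, cut at about 9.5% in these data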
ALR H2O2 inh = inhibitors of human sulfhydryl oxidase ALR. P55789. 290,000 tested, 3.8% active. inhibition, % (test concentration not listed). purified ALR, DTT oxidation, H2O2 HRP-luminol luminescence. AID 485317;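 active = mean replicate inhibition above about 79%, with every replicate also reaching it, limit read from the data; inconclusive = only one of the two criteria met; inactive = mean below limit and not every replicate reaching it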
Calb FLC = affects C. albicans growth with fluconazole. C. albicans CaCi-2 (fluconazole-resistant clinical isolate) + fluconazole, Alamar Blue growth, 48 h. growth inhibition, % (concentration not given with the values). 300,000 tested, 0.57% active. AID 1979;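 active = growth inhibition above about 58% in most replicates, limit read from the data, passing the limit was not always enough; inconclusive = exactly half the replicates above a set limit; inactive = most replicates below a set limit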;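 also: all wells also contain fluconazole at 8 µg/ml as a sub-toxic cotreatment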
PP1 inh = blocks human PP1-alpha phosphatase, a PP5 counter-screen. inhibition, % at 6.7 µM. 320,000 tested, 0.9% active. purified PP1alpha, OMFP fluorescence. AID 2235. P62136;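 active = inhibition above the mean inhibition of all tested compounds plus 3 SD, computed separately for each screening campaign, cut at about 15% in these data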
Target sequence (P62136 whole entry, looked up): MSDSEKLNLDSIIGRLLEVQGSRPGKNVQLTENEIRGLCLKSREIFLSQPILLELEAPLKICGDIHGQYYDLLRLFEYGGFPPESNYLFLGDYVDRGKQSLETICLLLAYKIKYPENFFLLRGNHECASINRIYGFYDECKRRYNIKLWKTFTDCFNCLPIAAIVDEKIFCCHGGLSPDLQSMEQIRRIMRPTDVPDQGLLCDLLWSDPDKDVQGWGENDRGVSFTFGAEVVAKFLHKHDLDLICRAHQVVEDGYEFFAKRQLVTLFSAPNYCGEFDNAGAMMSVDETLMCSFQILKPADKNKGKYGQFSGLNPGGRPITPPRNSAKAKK
Large screens that a line does not name were inactive. Sampled rows, rich in hits. Any-hit rate of the full collection: about 5.4%.

Brc1c(CSc2nnc(-c3ccco3)o2)nc2ccccn12	ALR H2O2 inh 97
COCCOC(=O)/C(=C/c1ccc(OC(=O)c2ccccc2)cc1)C(C)=O	ALR H2O2 inh 95.1
N=c1c2c(-c3ccccc3)c(-c3ccccc3)n(Cc3ccco3)c2ncn1CCCn1ccnc1	none (no result: ALR H2O2 inh)
COc1cccc(F)c1C(C[N+](=O)[O-])c1c(N)n(C)c(=O)n(C)c1=O (stereo not drawn)	Calb FLC 101
COc1ccccc1CNC(=O)C(=O)Nc1nccs1	none
CCOc1cccc(NC(=O)CSc2sc3c(O)cc(=O)[nH]c3c2C#N)c1	ALR H2O2 inh 99
Cc1ccc2cc(/C=C/C(=O)c3ccco3)c(Cl)nc2c1	none
CC1=CC2=NC(=O)/C(=C\c3cn(C)c4ccccc34)C(=N)N2O1	none
CCOC(=O)c1ccc(NC(=O)CN2C(=O)NC3(CCCCCC3)C2=O)cc1	none
CCN(CC)c1ccc(NC(=O)C2CC3CCC2C3)cc1 (stereo not drawn)	ALR H2O2 inh 99.0
Cc1cc(-c2nnco2)c(C)n1-c1ccccc1	none
COC(=O)C1CCN(C(=O)COC(=O)c2cc([N+](=O)[O-])ccc2N2CCOCC2)CC1	none (no result: CSC inhib, Calb FLC)
Cc1sc(NC(=O)C2CCCCC2C(=O)O)c(C(N)=O)c1C (stereo not drawn)	none (no result: CSC inhib)
Nc1ccccc1N=Nc1ccccc1N	ALR H2O2 inh 87.5
Cn1cnnc1SCC(=O)Nc1ccccc1	none
O=C(CSc1ccc2c(c1)OCCO2)Nc1ccc(Cl)cn1	ALR H2O2 inh 89
CS(=O)(=O)c1ccccc1-c1nnc(NC(=O)c2ccco2)o1	none (no result: ALR H2O2 inh)
O=C(CSc1n[nH]c(=O)[nH]c1=O)Nc1ccc(SC(F)F)cc1	ALR H2O2 inh 99 (no result: PP5 inh, Calb FLC, PP1 inh)
Cn1cccc1CC(=O)NNC(=S)NC(=O)c1ccc(F)cc1	ALR H2O2 inh 95
S=c1[nH]nc(Cc2ccccc2)n1Cc1ccco1	ALR H2O2 inh 89
CN1CCN(CCOC2Cc3ccccc3Sc3ccc(Cl)cc32)CC1 (stereo not drawn)	none
COc1ccc(S(=O)(=O)N2CCc3ccccc3C2)cc1OC	none
CCC(C)[C@H]1CNC(=S)N1CCc1cc(C(F)(F)F)cc(C(F)(F)F)c1 (stereo partly drawn)	PP5 inh 9.6
CCCCn1c(=O)[nH]c(=O)c2c1nc(-c1ccc(-c3ccccc3Br)o1)n2CC	Calb FLC 104
CCc1nnc(NC(=O)CSc2nnc(-c3c[nH]c4ccccc34)n2CCOC)s1	none (no result: ALR H2O2 inh)
CC(C)c1ccc(NC2CCCN(C(=O)c3ccccc3-c3ncc[nH]3)C2)cc1 (stereo not drawn)	ALR H2O2 inh 88
CCc1c(C)nc(N)n2c(SCC(=O)Nc3ccccc3)nnc12	none
CCCCn1ccnc1C	none (no result: PP5 inh, PP1 inh)
O=C(NCc1cccnc1)Nc1ccc(Br)cc1	none
NC(N)=NS(=O)(=O)c1ccc(NC(=S)NC(=O)c2sc3ccccc3c2Cl)cc1	PP1 inh 16
CC(C)c1ccc(/C=C2\C(=N)N3N=C(CC(=O)N4CCCCC4)SC3=NC2=O)cc1	ALR H2O2 inh 96
COc1ccc2nc(-c3ccc(N)cc3)[nH]c2c1	ALR H2O2 inh 99
O=C(NCc1cccnc1)c1ccc(NC(=O)c2ccc(Br)cc2)cc1	CSC inhib 85
Cc1ccc(/C=c2\sc3nc(-c4cccnc4)nn3c2=O)cc1	ALR H2O2 inh 91
Cc1cccc2c1[nH]c1nc(N/N=C\c3ccco3)nnc12	none
CCOC(=O)Cc1[nH]nc2c1C(Cc1ccccc1)C(C#N)=C(N)O2 (stereo not drawn)	none
O=C(CCC(=O)Nc1ccc(F)cc1)N/N=C/c1ccc(O)cc1O	ALR H2O2 inh inconclusive
c1ccc(N2CCN(c3ccccc3)C2c2ccncc2)cc1	ALR H2O2 inh 86
